{"source": "PubChem BioAssay (NCATS)", "note": "Results filed as inconclusive are left out. Activity calls are given as the source filed them. The call rests on the fitted dose curve; in most records, active means well fitted curve in the direction sought with a large enough effect; inconclusive means small, poorly fitted or top-dose-only effect, or another doubt; inactive means no such curve, though single readings can be large; an effect the other way counts as inactive or inconclusive. Non-standard residues stand in square brackets, D forms with d. Residues, ends and D or L forms follow the SMILES beside them."}
{"assay": "BET inhibitor-based combinations targeting novel dependencies in MECOM-rearranged (r) AML: UCSD-AML1 cell line (AID 2202235); further: nearly all actives have a fitted effect of over 40% in size; further: potency means the concentration at half of the fitted maximal effect;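 on viability (% of control): plate controls were DMSO vehicle wells for no effect and blank wells for full effect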", "details": "UCSD-AML1 AML cells viability, CellTiter-Glo, 48 h; series mostly up to 46 µM", "procedure,_shortened": "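Luminescent ATP readout (CellTiter-Glo, 15 min at room temperature) after 48 hr drug exposure gave viability. Dose-response curves, normalized to DMSO and empty-well controls, were summarized as area under the curve and its mean-centred Z-score.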"}
{"molecule": "COC1CCC(N2C(=O)CNc3ncc(-c4ccc(C(C)(C)O)nc4)nc32)CC1", "note": "(stereo not drawn)", "Potency": "525 nM (active)"}
{"molecule": "C[C@H]1O[C@H](O[C@H]2[C@H](O)[C@@H](O)[C@@H](O[C@H]3[C@H](O)[C@@H](O)C(O)O[C@@H]3CO)O[C@@H]2CO)[C@H](O)[C@@H](O)[C@@H]1N[C@H]1C=C(CO)[C@@H](O)[C@H](O)[C@H]1O", "note": "(stereo partly drawn)", "Potency": "inactive"}
{"molecule": "CC(C)C[C@@H]1NC(=O)[C@@H](C(C)C)NC(=O)[C@@H]2CCCN2C(=O)[C@@H](CC(=O)O)NC(=O)[C@@H](Cc2c[nH]c3ccccc23)NC1=O", "note": "(cyclo(L[dW][dD]P[dV]))", "Potency": "inactive"}
{"molecule": "Cc1cnc(NC(=O)c2cc(Oc3cnc(C(=O)N(C)C)nc3)c3cc(C)oc3c2)cn1", "Potency": "inactive"}
{"molecule": "CC(C)(CO)n1cc(C(=O)c2cncc(NC(=O)Cc3ccc(Cl)cn3)c2)c2cnc(N)nc21", "Potency": "inactive"}
{"molecule": "CN1CCC(c2c(O)cc(O)c3c(=O)cc(-c4ccccc4Cl)oc23)C1CO", "note": "(stereo not drawn)", "Potency": "1050 nM (active)"}
{"molecule": "CCCCCCCOc1ccc(CCC(N)(CO)CO)cc1C(F)(F)F", "Potency": "10500 nM (active)"}
{"molecule": "COc1cccc2c1C(=O)c1c(O)c3c(c(O)c1C2=O)C[C@@](O)(/C(CO)=N/NC(=O)CCCCCN1C(=O)C=CC1=O)C[C@@H]3O[C@H]1C[C@H](N)[C@H](O)[C@H](C)O1", "Potency": "525 nM (active)"}
{"molecule": "Cc1ccc(-n2[nH]c(C)c(N=Nc3cccc(-c4cccc(C(=O)O)c4)c3O)c2=O)cc1C", "Potency": "inactive"}
{"molecule": "C[C@]12CC[C@H](O)CC1=CC[C@@H]1[C@@H]2CC[C@]2(C)C(c3cccnc3)=CC[C@@H]12", "Potency": "inactive"}
{"molecule": "CCOCOC[C@H](C[C@H](C)C(=O)NO)NC(=O)c1ccc(Oc2ccccc2)cc1", "Potency": "inactive"}
{"molecule": "COc1cc(/C=C/C(=O)CC(=O)/C=C/c2ccc(O)c(OC)c2)ccc1O", "Potency": "13200 nM (active)"}
{"molecule": "COc1ccc(N2C(=O)N(c3c(C)cccc3Cl)Cc3cnc(Nc4ccc(C5CCN(C)CC5)cc4OC)nc32)nc1", "Potency": "13200 nM (active)"}
{"molecule": "COc1cc(Nc2cnc(C#N)c(O[C@H](C)CN(C)C)n2)ncc1-c1cnn(C)c1", "Potency": "1860 nM (active)"}
{"molecule": "CNC1CCCN(c2c(F)cc3c(=O)c(C(=O)O)cn(C4CC4)c3c2OC)C1", "note": "(stereo not drawn)", "Potency": "inactive"}
{"molecule": "CN(C)C(=O)COC(=O)Cc1ccc(OC(=O)c2ccc(N=C(N)N)cc2)cc1", "Potency": "inactive"}
{"molecule": "OC1CCC([C@H](O)C[C@H]2c3c(F)cccc3-c3cncn32)CC1", "note": "(stereo partly drawn)", "Potency": "inactive"}
{"molecule": "CC[C@@]1(O)C(=O)OCc2c1cc1n(c2=O)Cc2c-1nc1ccccc1c2CCNC(C)C", "Potency": "7.4 nM (active)"}
{"molecule": "C/C(=N\\NC(=S)N1CCC1)c1ccccn1", "Potency": "41.7 nM (active)"}
{"molecule": "O=C(O)CCNc1cc(N2CCc3ccccc3CC2)nc(-c2cccnc2)n1", "Potency": "inactive"}
{"molecule": "C[C@@H](OC[C@@]1(c2ccccc2)CC[C@]2(CCC(=O)N2)CN1)c1cc(C(F)(F)F)cc(C(F)(F)F)c1", "Potency": "23500 nM (active)"}
{"molecule": "CC(=O)c1cc2c(o1)C(=O)c1ccccc1C2=O", "Potency": "2950 nM (active)"}
{"molecule": "COc1cc([C@@H]2c3cc4c(cc3[C@@H](O[C@@H]3O[C@@H]5CO[C@@H](c6cccs6)O[C@H]5[C@H](O)[C@H]3O)[C@H]3COC(=O)[C@H]23)OCO4)cc(OC)c1O", "Potency": "132 nM (active)"}
{"molecule": "CO[C@H]1/C=C\\C=C(\\C)C(=O)NC2=CC(=O)C(NCCN(C)C)=C(C[C@@H](C)C[C@H](OC)[C@H](O)[C@@H](C)/C=C(/C)[C@@H]1OC(N)=O)C2=O", "Potency": "296 nM (active)"}
{"molecule": "CC(C)(S)[C@@H](N)C(=O)O", "viability (% of control)": "112% [at 5.12 µM] (inactive)"}
{"molecule": "Cc1nc2ccc(CN(C)c3ccc(C(=O)N[C@@H](CCC(=O)O)C(=O)O)s3)cc2c(=O)[nH]1", "Potency": "46.8 nM (active)"}
{"molecule": "CCCc1nc(C)c2c(=O)[nH]c(-c3cc(S(=O)(=O)N4CCN(CC)CC4)ccc3OCC)nn12", "Potency": "inactive"}
{"molecule": "CC1(C)O[C@@H]2C[C@H]3[C@@H]4C[C@H](F)C5=CC(=O)C=C[C@]5(C)[C@H]4[C@@H](O)C[C@]3(C)[C@]2(C(=O)CO)O1", "Potency": "inactive"}
{"assay": "BET inhibitor-based combinations targeting novel dependencies in MECOM-rearranged (r) AML: AML-191 cell line (AID 2202236; further: nearly all actives have a fitted effect of over 35% in size; further: potency means the concentration at half of the fitted maximal effect;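 on viability (% of control): plate controls were vehicle wells for no effect and wells without cells for full effect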)", "details": "AML-191 viability, CellTiter-Glo luminescence, 48 h; series mostly up to 46 µM", "procedure,_shortened": "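Luminescent ATP readout (CellTiter-Glo) after 48 hr drug exposure gives viability. Curves span 11 concentrations and are normalized to DMSO and empty wells. Activity is reported as area under the curve and its Z-transform within each cell line.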"}
{"molecule": "N[C@@H]1CN(c2c(F)cc3c(=O)c(C(=O)O)cn([C@@H]4C[C@@H]4F)c3c2Cl)CC12CC2", "Potency": "inactive"}
{"molecule": "CC(C)C[C@@H]1NC(=O)[C@@H](C(C)C)NC(=O)[C@@H]2CCCN2C(=O)[C@@H](CC(=O)O)NC(=O)[C@@H](Cc2c[nH]c3ccccc23)NC1=O", "note": "(cyclo(L[dW][dD]P[dV]))", "Potency": "inactive"}
{"molecule": "Cc1cnc(NC(=O)c2cc(Oc3cnc(C(=O)N(C)C)nc3)c3cc(C)oc3c2)cn1", "Potency": "inactive"}
{"molecule": "CN[C@@H]1[C@@H](O)[C@@H](O[C@@H]2[C@@H](O)[C@H](O[C@H]3O[C@H](CN)[C@@H](O)[C@H](O)[C@H]3O)[C@@H](N)C[C@H]2NC(=O)C(O)CN)OC[C@]1(C)O", "note": "(stereo partly drawn)", "Potency": "inactive"}
{"molecule": "CCCCCCCOc1ccc(CCC(N)(CO)CO)cc1C(F)(F)F", "Potency": "18.6 µM (active)"}
{"molecule": "O=C(O)CNC(=O)c1nc(Cl)c2ccccc2c1O", "Potency": "inactive"}
{"molecule": "CCOc1ccc(-n2c([C@@H](C)N(Cc3cccnc3)C(=O)Cc3ccc(F)c(C(F)(F)F)c3)nc3ncccc3c2=O)cc1", "Potency": "inactive"}
{"molecule": "COc1cccc2c1C(=O)c1c(O)c3c(c(O)c1C2=O)C[C@@](O)(/C(CO)=N/NC(=O)CCCCCN1C(=O)C=CC1=O)C[C@@H]3O[C@H]1C[C@H](N)[C@H](O)[C@H](C)O1", "Potency": "1.05 µM (active)"}
{"molecule": "CCCNC(=O)c1cn2ncnc(Nc3cc(C(=O)NC4CC4)ccc3C)c2c1C", "Potency": "inactive"}
{"molecule": "COc1ccc(N2C(=O)N(c3c(C)cccc3Cl)Cc3cnc(Nc4ccc(C5CCN(C)CC5)cc4OC)nc32)nc1", "Potency": "16.6 µM (active)"}
{"molecule": "COc1cc(Nc2cnc(C#N)c(O[C@H](C)CN(C)C)n2)ncc1-c1cnn(C)c1", "Potency": "1.86 µM (active)"}
{"molecule": "OC1CCC([C@H](O)C[C@H]2c3c(F)cccc3-c3cncn32)CC1", "note": "(stereo partly drawn)", "Potency": "inactive"}
{"molecule": "COc1nnc2ccc(N3CCC(c4ccc(OCCN5CCN(C)C(=O)[C@H]5C)cc4)CC3)nn12", "Potency": "0.0833 µM (active)"}
{"molecule": "CC[C@@]1(O)C(=O)OCc2c1cc1n(c2=O)Cc2c-1nc1ccccc1c2CCNC(C)C", "Potency": "0.0118 µM (active)"}
{"molecule": "C/C(=N\\NC(=S)N1CCC1)c1ccccn1", "Potency": "0.0372 µM (active)"}
{"molecule": "CNCCCOc1cc(F)c(-c2c(Cl)nc3ncnn3c2N[C@@H](C)C(F)(F)F)c(F)c1", "Potency": "0.0934 µM (active)"}
{"molecule": "CC(=O)c1cc2c(o1)C(=O)c1ccccc1C2=O", "Potency": "2.35 µM (active)"}
{"molecule": "COc1cc(N2CCN(C)CC2)ccc1Nc1ncc2c(n1)N(C)c1ccccc1C(=O)N2C", "Potency": "18.6 µM (active)"}
{"molecule": "CC(C)(C)NC(=O)c1cncn1C1CCN(c2ccc(-c3nnc(C(F)(F)F)o3)cn2)CC1", "Potency": "13.2 µM (active)"}
{"molecule": "O=[N+]([O-])c1ccc(O)c2ncccc12", "Potency": "8.33 µM (active)"}
{"molecule": "COc1cc([C@@H]2c3cc4c(cc3[C@@H](O[C@@H]3O[C@@H]5CO[C@@H](c6cccs6)O[C@H]5[C@H](O)[C@H]3O)[C@H]3COC(=O)[C@H]23)OCO4)cc(OC)c1O", "Potency": "0.332 µM (active)"}
{"molecule": "CO[C@H]1/C=C\\C=C(\\C)C(=O)NC2=CC(=O)C(NCCN(C)C)=C(C[C@@H](C)C[C@H](OC)[C@H](O)[C@@H](C)/C=C(/C)[C@@H]1OC(N)=O)C2=O", "Potency": "1.05 µM (active)"}
{"molecule": "CC(C)(S)[C@@H](N)C(=O)O", "viability (% of control)": "111% [at 5.12 µM] (inactive)"}
{"molecule": "C[C@]12CCC3[C@@H](CC[C@H]4NC(=O)C=C[C@]34C)[C@@H]1CC[C@@H]2C(=O)Nc1cc(C(F)(F)F)ccc1C(F)(F)F", "note": "(stereo partly drawn)", "Potency": "inactive"}
{"molecule": "CCCS(=O)(=O)c1nc(NC2CC2)cc(-c2ccc3c(ccn3C3CC(C)(C)NC(C)(C)C3)c2)n1", "Potency": "3.12 µM (active)"}
